Several values for one entry are separate records, joined by “and”; a condition that tells them apart may be missing. Identical values can stand only once. The whole screen tested about 350,000 compounds, of which about 1,300 (0.37%) were called active. The entries come from a sample that favours actives as a whole. A number with no mark means an inactive call.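 The calls were made as follows: active = mean added fluorescence quench of at least 8% versus neutral control, with both replicates also reaching 8%; inconclusive = only one of the mean or replicate conditions met; inactive = mean below 8% and not both replicates reaching 8%.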

The nature of the test: F508del CFTR correction, initial screen, CFBE line, single point (AID 720511).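 Also: cells transiently co-express mutant CFTR-F508del with the halide-sensitive YFP; corrector assay measuring rescue of mutant channel to the surface after 24 h compound exposure.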 The settings on record: CFBE cells, YFP halide quenching, at 7.58 µM, stronger effect = higher value, % fluorescence drop versus neutral controls, stimulated with forskolin plus potentiator P3.
For the molecule `C[C@H]1CCCCO[C@H](CN(C)Cc2ccccc2)[C@@H](C)CN([C@@H](C)CO)C(=O)c2cc(NC(=O)c3ccccc3)ccc2O1`, the activity (quench increase) is -0.952%.

Regarding `CC1(C(=O)NCc2ccc(F)c(F)c2)Cc2c(-c3ccc4c(c3)OCO4)ccnc2O1` (configuration not stated), the activity (quench increase) was 0.827%.

Consider `CC(C)CC#Cc1ccc2c(c1)O[C@@H](CN(C)C(=O)c1ccccn1)[C@@H](C)CN([C@H](C)CO)S2(=O)=O`, for which the activity (quench increase) was 0.306%.

In the case of `Cc1ccc2[nH]c(=O)c(CC(=O)O)c(-c3ccccc3)c2c1`, the activity (quench increase) was -4.85%.

For the molecule `Cc1noc(C)c1C(=O)NCC1COc2ccccc2O1` (configuration not stated), the activity (quench increase) is 19.3% (active).

For the molecule `CNC[C@H]1Oc2ccc(NC(=O)Nc3ccc(F)cc3)cc2C(=O)N([C@@H](C)CO)C[C@@H]1C`, the activity (quench increase) is 2.71%.

For the molecule `COc1cc(OC)c2c(-c3cccc(-c4cccc(N)c4)c3)cc(=O)oc2c1`, the activity (quench increase) was 8.2% (active).

As for `CN(CC(=O)Nc1ccccc1Cl)C(=O)COc1cccc2c1OC(C)(C)C2`, the activity (quench increase) is -5.27%.

Consider `CCCC(=O)Nc1nc2ccc(NC(=O)c3c(F)c(F)c(OC)c(F)c3F)cc2s1`, for which the activity (quench increase) was 13.3% (active).

For `C[C@@H]1CN([C@@H](C)CO)C(=O)c2cc(NS(C)(=O)=O)ccc2O[C@@H]1CN(C)C(=O)Nc1ccc(F)cc1`, the activity (quench increase) was -3.43%.

Regarding `CCCC#Cc1cnc2c(c1)C(=O)N([C@@H](C)CO)C[C@@H](C)[C@@H](CN(C)Cc1ccccc1F)O2`, the activity (quench increase) is 0.509%.

Take `CCOC(=O)C(C)Oc1cccc2c(=O)n(CC(=O)NCCc3ccc(OC)c(OC)c3)ccc12` (configuration not stated): the activity (quench increase) was 2.66%.

As for `C[C@@H](O)C#Cc1ccc([C@@H]2[C@H]3CN(S(=O)(=O)c4ccccc4)CCCCN3[C@H]2CO)cc1`, the activity (quench increase) is 1.07%.

In the case of `C[C@@H]1CN([C@@H](C)CO)S(=O)(=O)c2ccc(-c3ccc(F)cc3)cc2O[C@@H]1CN(C)CC1CC1`, the activity (quench increase) is 2.11%.

In the case of `COCC(=O)N1CC[C@H]2[C@H](CO)Nc3ccc(-c4ccc(C(=O)N(C)C)cc4)cc3[C@H]21`, the activity (quench increase) was -0.359%.

For `C[C@H](CO)N1C[C@H](C)[C@@H](CN(C)S(=O)(=O)c2ccccc2)Oc2ncc(-c3ccncc3)cc2C1=O`, the activity (quench increase) was 0.7%.

`CN(C)CCN1CCN(c2cc(-c3cccc(Cl)c3)nc3ccnn23)CC1`: the activity (quench increase) is -1.38%.

Consider `C[C@H](CO)N1C[C@H](C)[C@H](CN(C)S(=O)(=O)c2ccc(Cl)cc2)Oc2c(NS(C)(=O)=O)cccc2C1=O`, for which the activity (quench increase) is 1.05%.

Consider `CC(=O)Nc1ccc2nc(NC(=O)CS(=O)(=O)c3ccc(F)cc3)sc2c1`, for which the activity (quench increase) was 0.717%.

Consider `O=C1c2ccccc2C(=O)N1CCC#Cc1ccc2cc(C3(O)CCCCC3)oc(=O)c2c1`, for which the activity (quench increase) was 4.94%.

As to `COCC(=O)Nc1ccc2c(c1)OC[C@@H](C)N(C(=O)c1ccncc1)C[C@@H](C)[C@@H](OC)CN(C)C2=O`, the activity (quench increase) is -2.81%.

As for `C[C@@H]1CN([C@H](C)CO)C(=O)Cc2cc(NC(=O)NC3CCCCC3)ccc2O[C@H]1CN(C)S(C)(=O)=O`, the activity (quench increase) was 0.525% and 3.05%.

As to `O=S(=O)(NC1CC1)c1ccc(Cl)cc1`, the activity (quench increase) is 0.433%.

As for `CC1(C(=O)NCc2ccco2)Cc2c(-c3ccc4c(c3)OCO4)ccnc2O1` (configuration not stated), the activity (quench increase) is 8.09% (active).

`C[C@H]1CN([C@@H](C)CO)C(=O)c2cc(/C=C/c3ccccc3)cnc2O[C@@H]1CN(C)C(=O)c1ccc(F)cc1`: the activity (quench increase) was -2.58%.

Consider `C[C@H](CO)N1C[C@H](C)[C@@H](CN(C)C(=O)NC2CCCCC2)Oc2c(NC(=O)Nc3ccc(F)cc3)cccc2C1=O`, for which the activity (quench increase) is 3.54%.

For the molecule `COc1ccc(NC(=O)N(C)C[C@H]2OCCCC[C@@H](C)Oc3ccc(NS(=O)(=O)c4ccc(F)cc4)cc3C(=O)N([C@H](C)CO)C[C@H]2C)cc1`, the activity (quench increase) was 3.43%.

Turning to `O=C(C[C@H]1CC[C@H]2[C@@H](COC[C@@H](O)CN2C(=O)c2ccc3c(c2)OCO3)O1)NC1Cc2ccccc2C1`, the activity (quench increase) is 3.06%.

For the molecule `CNC(=O)C[C@@H]1CC[C@@H]2[C@@H](COc3ccc(NC(=O)c4ccc5c(c4)OCO5)cc3C(=O)N2C)O1`, the activity (quench increase) is 0.442%.

On to `O=C(C[C@@H]1C=C[C@H](NC(=O)Nc2ccc3c(c2)OCO3)[C@H](CO)O1)NCc1ccccc1`, for which the activity (quench increase) is 4.6%.

In the case of `N#C[C@@H]1[C@@H](c2ccccc2)[C@H](CO)N1C(=O)c1cc(Cl)cc(Cl)c1`, the activity (quench increase) is -2.95%.

Consider `COc1ccc(NC(=O)N(C)C[C@H]2OCCCC[C@H](C)Oc3ccc(NC(=O)NC4CCCCC4)cc3C(=O)N([C@@H](C)CO)C[C@@H]2C)cc1`, for which the activity (quench increase) is -0.706%.

Regarding `C[C@@H]1CCCCO[C@H](CN(C)C(=O)Nc2ccc3c(c2)OCO3)[C@@H](C)CN([C@@H](C)CO)C(=O)c2cc(NC(=O)CCC(F)(F)F)ccc2O1`, the activity (quench increase) is 2.41%.

Turning to `C/C=C/c1ccc2c(c1)O[C@H](CN(C)C(=O)Nc1ccccc1)[C@H](C)CN([C@@H](C)CO)S2(=O)=O`, the activity (quench increase) is -0.894%.

`Cc1cccc(S(=O)(=O)N2C[C@@H]3[C@H](c4ccccc42)[C@H](CO)N3CC2CCOCC2)c1`: the activity (quench increase) was -1%.

Take `COC(=O)COc1cccc2c(=O)n(CC(=O)NCc3ccccc3)ccc12`: the activity (quench increase) is 11% (active).

Consider `O=C(C1CCOCC1)N1CC(=O)N2[C@H](CO)[C@@H](c3ccc(C#CC4CCCC4)cc3)[C@H]2C1`, for which the activity (quench increase) is -0.867%.

Turning to `CC[N+]1(CC)CC2=Cc3ccccc3CC2C1` (configuration not stated), the activity (quench increase) is 13.8% (active).

On to `CCOC(=O)N1CCN(S(=O)(=O)c2ccc3c(c2)C(C)C(=O)N3)CC1` (configuration not stated), for which the activity (quench increase) is 8.05% (active).

On to `COc1ccc(CN(C)C[C@@H]2OCCCC[C@@H](C)Oc3ccc(NC(=O)Nc4ccc(OC)cc4)cc3C(=O)N([C@@H](C)CO)C[C@@H]2C)cc1`, for which the activity (quench increase) was -0.139%.

In the case of `COc1ccc2c3c([nH]c2c1)[C@H](CO)N(C(=O)C1CCOCC1)CC31CN(S(C)(=O)=O)C1`, the activity (quench increase) was -0.365%.

For `O=C(N[C@H]1CC[C@H](CCn2cc(-c3ccccc3F)nn2)O[C@@H]1CO)c1ccc2c(c1)OCO2`, the activity (quench increase) is -1.87%.

As to `COc1ccc(/C=C2/CCCc3ccccc3C2=O)cc1`, the activity (quench increase) is 14.3% (active).

In the case of `CC(=O)N(C)C[C@H]1Oc2ncc(-c3cccc(F)c3)cc2C(=O)N([C@@H](C)CO)C[C@H]1C`, the activity (quench increase) was -3.71%.

For `Oc1ccc2ccccc2c1N=Nc1nccs1`, the activity (quench increase) is 13.5% (active).

Turning to `COc1ccc(-c2c(C)cc3oc(=O)cc(-c4ccccc4)c3c2C)cc1F`, the activity (quench increase) is 3.75%.

With `COc1ccc2[nH]c3c(C)c4cc[n+](C)cc4c(C)c3c2c1`, the activity (quench increase) was 12.8% (active).

For the molecule `Cc1ccc(CN(C)CC(=O)Nc2cccc([N+](=O)[O-])c2)o1`, the activity (quench increase) is 10.1% (active).

For the molecule `COc1ccccc1CCNC(=O)C(=O)NCCC1CCCCN1S(=O)(=O)c1cccs1` (configuration not stated), the activity (quench increase) was 0.824%.

For `C[C@@H]1CCCCO[C@@H](CN(C)Cc2ccncc2)[C@H](C)CN([C@@H](C)CO)C(=O)c2cc(N(C)C)ccc2O1`, the activity (quench increase) is -0.227%.

With `NC(=O)c1ncn([C@@H]2O[C@H](C(=O)O)[C@@H](O)[C@H]2O)n1`, the activity (quench increase) was 2.03%.

Turning to `O=C(NCC1COc2ccccc2O1)C1(c2ccccc2)CCCC1` (configuration not stated), the activity (quench increase) is 1.14%.

`C/C=C/c1ccc([C@H]2[C@@H](CNC(C)C)N(c3nc(CC)cs3)[C@H]2CO)cc1`: the activity (quench increase) is 2.62%.

On to `CO[C@@H]1CC[C@@H]2CCOc3c(C#N)cccc3C(=O)N(C)C[C@H](C)C(=O)N(C)C[C@H]1O2`, for which the activity (quench increase) was 1.86%.

As for `C[C@@H]1CN([C@H](C)CO)C(=O)Cc2cc(NC(=O)Nc3ccccc3)ccc2O[C@@H]1CN(C)Cc1ccc(C(F)(F)F)cc1`, the activity (quench increase) was 0.116%.

For `COc1ccc(CNS(=O)(=O)c2ccc(-c3cnc(C4CC4)o3)cc2)cc1`, the activity (quench increase) is -1.13%.

On to `C[C@@H]1CN([C@@H](C)CO)S(=O)(=O)c2ccc(C#Cc3ccc(F)cc3)cc2O[C@H]1CN(C)C(=O)c1ccccn1`, for which the activity (quench increase) is 9.03% (active).

Turning to `NC(=O)CC(NC(=O)Cc1ccc(Br)cc1)c1ccc(NC2CC3CCC2C3)c([N+](=O)[O-])c1` (configuration not stated), the activity (quench increase) is 10.1% (active).

With `CCCNC(=O)[C@@H]1[C@@H](CO)[C@@H]2Cn3c(cccc3=O)[C@H]1N2C(=O)Nc1cc(F)ccc1F`, the activity (quench increase) was -0.221%.

In the case of `NS(=O)(=O)c1ccc(CNC(=O)c2cnccn2)cc1`, the activity (quench increase) is 3.51%.

With `C[C@@H]1CN([C@H](C)CO)C(=O)c2cccc(NC(=O)Nc3cccc4ccccc34)c2O[C@@H]1CN(C)C(=O)Nc1ccc(F)cc1`, the activity (quench increase) was 1.61%.

On to `Oc1ccc(/C=N/Nc2nc(-c3ccccc3F)nc3ccccc23)c(O)c1`, for which the activity (quench increase) was 12.3% (active).

For the molecule `Cc1cccc(C(=O)OCC(=O)NCC(C)C)c1O`, the activity (quench increase) is 0.752%.

In the case of `Cc1ccc(S(=O)(=O)N(C)C[C@@H]2Oc3c(NC(=O)Nc4ccc(F)cc4)cccc3C(=O)N([C@H](C)CO)C[C@H]2C)cc1`, the activity (quench increase) is 0.333%.

Regarding `COCCCNc1ccn2nc(-c3ccc(CC(C)C)cc3)cc2n1`, the activity (quench increase) is 2.65%.

`C[C@@H]1CN([C@@H](C)CO)C(=O)c2cc(NS(C)(=O)=O)ccc2O[C@@H]1CN(C)C`: the activity (quench increase) was 0.661%.

On to `C[C@H]1CN([C@@H](C)CO)S(=O)(=O)c2ccc(C3=CCCCC3)cc2O[C@@H]1CN(C)Cc1ccccc1`, for which the activity (quench increase) is -0.755%.

On to `CCOc1ccc(-c2cc(C(=O)N/N=C/c3ccc(O)cc3)c3ccccc3n2)cc1`, for which the activity (quench increase) is 12.2% (active).

As for `Cn1c(Nc2cccc(Cl)c2)nc2ccccc21`, the activity (quench increase) is 0.14%.

In the case of `C[C@H]1CN([C@@H](C)CO)C(=O)Cc2cc(NS(=O)(=O)c3cn(C)cn3)ccc2O[C@H]1CN(C)C(=O)Nc1ccc(F)cc1`, the activity (quench increase) was 2.2%.

For the molecule `CC(C)Cc1ccc(-c2cc3nc(NCc4cccc(Cl)c4)ccn3n2)cc1`, the activity (quench increase) is 8.67% (active).

As to `COc1ccccc1-n1ccnc1SCC(=O)NC(C)(C)C`, the activity (quench increase) was 0.912%.
